CHT PAM = CHT positive allosteric modulators, primary screen, cell-based, membrane potential dye, choline EC20 | High affinity choline transporter 1 (Homo sapiens), Q9GZV3 | CHT-expressing cells; active compounds read high; LV-AA mutant CHT in HEK293 cells | B-score at 10 µM | hit rate 0.49% among 310,000 | AID 488977, 2010;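 active = initial fluorescence not abnormally high and integrated response B-score, plate-corrected, over 3 SD above library mean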
Target sequence (Q9GZV3 whole entry, looked up): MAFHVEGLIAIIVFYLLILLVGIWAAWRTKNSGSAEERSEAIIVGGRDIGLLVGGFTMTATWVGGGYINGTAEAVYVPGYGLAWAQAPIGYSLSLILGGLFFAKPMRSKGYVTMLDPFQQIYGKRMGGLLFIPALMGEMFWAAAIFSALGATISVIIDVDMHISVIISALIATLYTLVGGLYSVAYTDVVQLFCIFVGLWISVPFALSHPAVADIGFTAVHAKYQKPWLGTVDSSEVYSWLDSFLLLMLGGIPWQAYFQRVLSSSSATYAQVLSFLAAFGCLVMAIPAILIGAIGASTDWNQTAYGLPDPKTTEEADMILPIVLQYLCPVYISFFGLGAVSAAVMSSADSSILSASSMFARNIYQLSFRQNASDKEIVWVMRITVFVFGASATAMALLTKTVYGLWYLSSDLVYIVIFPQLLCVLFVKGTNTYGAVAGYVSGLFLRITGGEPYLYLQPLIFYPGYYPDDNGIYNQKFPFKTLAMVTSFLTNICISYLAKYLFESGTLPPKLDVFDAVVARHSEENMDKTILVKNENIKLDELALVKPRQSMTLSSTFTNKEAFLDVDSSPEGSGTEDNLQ
CHT block = inhibitors of human choline transporter CHT; High affinity choline transporter 1 (Homo sapiens), Q9GZV3; CHT-expressing cells, membrane potential dye, choline response; active compounds read low; B-score at 10 µM; hit rate 0.86% among 310,000;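 active = B-score over 3 SD under the library average, and starting fluorescence ratio not unusually high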;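 also: choline stimulus applied at its EC90 after an EC20 pre-addition; B-score computed on integrated fluorescence ratio after choline addition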
MEKK2wt PB1 HTS = modulators of MEK5 binding to wildtype MEKK2, primary screen, biochemical, multiplex bead flow cytometry, Alexa488-MEK5; Mitogen-activated protein kinase kinase kinase 2 (Homo sapiens), Q9Y2U5; Alexa488-MEK5 binding to MEKK2 WT; actives lie on both sides; binding response (% of control), % at 10 µM; hit rate 1.1% among 290,000; AID 1531, 2009; in the data active = binding response below about 67% or above about 130%
SUMO Mot1 rescue = yeast Mot1-301 growth rescue at high temperature, primary screen, SUMOylation pathway inhibitor project, S. cerevisiae, ATP luminescence, 38.5C. S. cerevisiae Mot1-301 growth rescue; percent above DMSO median, 100 means doubled. hit rate 1% among 320,000. growth rescue, % at 18.8 µM;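 active = every valid replicate shows activation above 250% relative to neutral control wells; inactive = the rest, any valid replicate at or below 250%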
MEKK2mut PB1 HTS = MEK5 binding signal on mutant MEKK2 PB1, primary screen, biochemical, multiplex bead flow cytometry, Alexa488-MEK5 | Alexa488-MEK5 binding to MEKK2 mutant | AID 1530, 2009 | percent response, % at 10 µM | hit rate 0.35% among 290,000; in the data active = percent response above about 24%, passing the limit was not always enough
MEKK3 PB1 HTS = modulators of MEKK3-MEK5 PB1 binding, primary screen, biochemical, wildtype MEKK3, multiplex bead flow cytometry, Alexa488-MEK5; Mitogen-activated protein kinase kinase kinase 3 (Homo sapiens), Q99759; bead-based flow cytometry, Alexa488-MEK5 binding to MEKK3; actives lie on both sides; 0 = blocked by unlabeled MEK5, 100 = vehicle; binding response (% of control), % at 10 µM; hit rate 1.4% among 290,000; AID 1529, 2009;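 active = binding response more than 3 SD above or below the average of its plate-row segment, actives on both sides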;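 also: Alexa488 bead fluorescence after subtracting the streptavidin-only scavenger bead signal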
MEKK2wt confirm = modulators of MEK5 binding to wildtype MEKK2, confirmation, biochemical, single concentration, multiplex bead flow cytometry; Alexa488-MEK5 binding to MEKK2 WT; actives lie on both sides; binding response (% of control), % at 10 µM; shares compounds with MEKK3 PB1 HTS; hit rate 2.4% among 5,900; in the data active = binding response below about 16% or above about 210%; inactive = in between
MEKK2mut confirm = mutant MEKK2 PB1-MEK5 binding signal retest – biochemical, single concentration, multiplex bead flow cytometry, confirmation; shares compounds with MEKK3 PB1 HTS; Alexa488-MEK5 binding to MEKK2 mutant; percent response, % at 10 µM; hit rate 2% among 5,900; in the data active = percent response mostly above about 71%, no sharp cut-off; inactive = mostly below about 38%;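 also: higher means compound restores mutant binding toward wildtype level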
MEKK3-MEK5 inh = MEKK3 wild-type PB1 binding to MEK5, inhibitors, confirmation, biochemical, bead multiplex flow cytometry, single concentration, wildtype; shares compounds with MEKK3 PB1 HTS; binding response (% of control), % at 10 µM; hit rate 1.8% among 5,900; AID 1894, 2009; Alexa488-MEK5 binding to MEKK3; active compounds read low;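 active = binding response below 72% of control, or above a set upper limit, though filed actives all read lower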;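 also: lower values mean stronger disruption of MEK5 binding to MEKK3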
A number is an active result; n = inactive; x = no result given; [ ] = remark or other dose. Compounds with a hit are over-represented: about 4.1% of the library has one in this group of screens.

SMILES	CHT PAM	CHT block	MEKK2wt PB1 HTS	SUMO Mot1 rescue	MEKK2mut PB1 HTS	MEKK3 PB1 HTS	MEKK2wt confirm	MEKK2mut confirm	MEKK3-MEK5 inh
COc1cc(OC)c2c(c1)C(=O)OC2	n	n	n	n	n	131	n	n	n
Cc1ccc(N2CC(C(=O)Nc3ccc(S(=O)(=O)N4CCCC4)cc3)CC2=O)cc1 (stereo not drawn)	n	n	45.0[inhibitor]	n	n	60.0[inhibitor]	n	n	n
COC(=O)c1cc(NC(=O)c2ccccc2)c(=O)oc1/C=C/Nc1ccc(Oc2ccccc2)cc1	x	x	218	x	734	n	n	n	n
CCOC(=O)Cn1cncc1-c1ccc([N+](=O)[O-])cc1	n	n	n	n	n	n	x	x	x
COc1cccc(/C(C)=N/NC(=O)c2cc(-c3cccnc3)nc3ccccc23)c1	n	n	n	n	n	129	n	n	n
Cc1cc(NCCN2CCOCC2)n2nc(C)c(-c3ccccc3)c2n1	n	n	n	n	n	n	x	x	x
Cc1ccc(S(=O)(=O)N2CCC(C(=O)N3CCC[C@H]3C(=O)NCc3ccco3)CC2)cc1	n	n	n	n	n	n	x	x	x
COc1ccc(C(=O)OCC(=O)N2CCN(C(=O)c3ccco3)CC2)cc1OC	x	x	x	n	x	x	x	x	x
CCOC(=O)c1c(/N=C/N(C)C)sc(/C=N/Nc2ccccc2)c1-c1ccc(Cl)cc1	n	n	n	n	n	n	x	x	x
CC(Oc1ccc(Cl)cc1)c1ccc(C#N)c(=O)[nH]1 (stereo not drawn)	n	n	n	n	n	n	x	x	x
COC(=O)C(NC(=O)c1ccccc1)(Nc1cc(C)cc(C)n1)C(F)(F)F (stereo not drawn)	n	n	n	n	n	126	n	n	n
Cc1ccc(Nc2nc(N)c([N+](=O)[O-])c(NCc3ccco3)n2)cc1	n	n	n	n	n	152.0	n	n	n
CC(C)(O)C#Cc1ccc(C(=O)N2CCN(c3ccc(Cl)cc3)CC2)cc1	n	n	n	n	n	49[inhibitor]	n	n	n
CCc1ccc(NC(=O)C(C)Oc2nnc(-c3cccs3)c(-c3cccs3)n2)cc1 (stereo not drawn)	n	n	n	n	n	n	x	x	x
CN1C(=O)c2cccc(NC(=O)CCc3ccccc3)c2C1=O	n	n	n	n	n	n	x	x	x
COc1cccc(NC(=O)N2CCN(c3cccc(C)c3C)CC2)c1	n	n	0.0[inhibitor]	n	n	0.0[inhibitor]	n	n	n
O=CNc1ccccc1	x	x	x	n	x	x	x	x	x
Cc1nc(Nc2ccccc2)sc1C(=O)c1ccccc1	n	n	n	n	n	n	x	x	x
CC(C)c1ccccc1NC(=O)Cn1c(/C=C/c2ccccc2)nc2ccccc21	n	n	n	n	n	n	x	x	x
Cc1ccc(NC(=O)CSCC(=O)N2CCCc3ccccc32)cc1	n	n	x	n	x	x	x	x	x
Fc1ccc(NC(=S)Nc2ccc3nccnc3c2)cc1	n	n	n	n	n	130.0	n	n	n
CCOC(=O)[C@H]1[C@H]2COc3ccc(Br)cc3[C@@H]2N2C(=O)CN(CC3CCCO3)C(=O)[C@@]12C (stereo partly drawn)	x	x	x	n	x	x	x	x	x
Cc1cc(C)c2c(n1)sc1c(O)cc(=O)[nH]c12	n	n	n	n	n	122.0	n	n	n
O=C(CN1CCN(Cc2ccc(Cl)cc2)CC1)N/N=C/c1ccccc1F	n	n	57[inhibitor]	n	n	68[inhibitor]	n	n	n
Cc1cc(C)n2nc(SCC(=O)NCc3ccco3)nc2n1	n	n	n	n	n	77[inhibitor]	n	n	n
SMILES	CHT PAM	CHT block	MEKK2wt PB1 HTS	SUMO Mot1 rescue	MEKK2mut PB1 HTS	MEKK3 PB1 HTS	MEKK2wt confirm	MEKK2mut confirm	MEKK3-MEK5 inh
COc1ccc(C)cc1NC(=S)N1CCN(S(C)(=O)=O)CC1	n	n	n	n	n	n	x	x	x
Cc1ccc2c(ccc[n+]2CC(=O)c2ccccc2)c1	n	n	n	n	n	n	x	x	x
Cc1ccc2cccc(NC(=S)NC(=O)c3ccnn3C)c2n1	n	n	n	n	n	n	x	x	x
CCN(CC)c1nc(N)c([N+](=O)[O-])c(NCCO)n1	n	n	n	n	n	134	n	n	n
c1ccc(-c2cc3c(nn2)CCc2nonc2-3)cc1	n	n	n	n	n	72[inhibitor]	n	n	n
COc1ccc(NC(=O)CC2SC(N3CCOCC3)=NC2=O)cc1OC (stereo not drawn)	x	x	x	n	x	x	x	x	x
Cc1ccc(NS(=O)(=O)N(C)C)cc1	n	n	n	n	n	71[inhibitor]	n	n	n
CC(C)CCNC(=O)C(=O)NCc1ccccc1	n	n	n	n	n	49[inhibitor]	n	n	n
COCCN(C(=O)Nc1ccc(OC)cc1OC)C1CCN(C(C)C)CC1	n	n	n	n	n	81[inhibitor]	n	n	n
COc1cc(NC(=O)c2cccc(Cl)c2)ccc1NC(=O)c1cccs1	n	n	n	n	n	133	n	n	n
COc1ccc(NC(=O)N2CCN(c3ccc([N+](=O)[O-])cc3)CC2)cc1OC	n	n	n	x	n	45.0[inhibitor]	n	n	n
CSCCC(NC(=O)c1ccccc1Br)C(=O)N1CCCC(C(F)(F)F)C1 (stereo not drawn)	n	n	n	n	n	n	x	x	x
OCC1(Cc2ccccc2)CCN(Cc2cnn(-c3ccccc3F)c2)CC1	n	n	520	n	362	n	n	n	n
CCN(CC(=O)NC)S(=O)(=O)c1ccc(C)cc1	n	n	n	n	n	n	x	x	x
CC(C)(CS(=O)(=O)[O-])NC(=O)CC[N+](C)(C)CCO	n	n	n	n	n	65[inhibitor]	n	n	n
Cc1cc2occ(CC(=O)N(C)CC(=O)Nc3ccccc3C(F)(F)F)c2cc1C	x	x	x	n	x	x	x	x	x
CC(/C=N/n1c(-c2ccco2)n[nH]c1=S)=C\c1ccccc1	n	n	n	n	n	134.0	n	n	n
Cc1nnc(NC(=O)CCSc2ccc(Cl)cc2)s1	n	n	n	n	n	n	x	x	x
CCN(C(=O)CSc1nncn1-c1ccccc1)c1c(N)n(Cc2ccccc2)c(=O)[nH]c1=O	n	n	n	n	n	63[inhibitor]	n	n	n

Screens: PubChem BioAssay, several laboratories
